# Source: PubChem
# Rows were chosen to be rich in hits. Some 0.86% of all compounds tested hit in one or more screens of this group.
# CDC25B CDK2 inh: primary biochemical HTRF screen for blockers of M-phase inducer phosphatase 2 binding to CDK2/cyclin A. z-score (test concentration not listed). HTRF CDC25B-CDK2/CyclinA binding, anti-His/anti-Flag; active compounds read high. hit rate 0.72% among 94,000. P30305+P24941; in the data active = z-score above about 3.2
# TAR Tat displ: TAR RNA-Tat peptide displacers, HIV-1, primary screen, biochemical, FRET, FAM/TAMRA-labeled Tat; HIV-1 TAR RNA, Tat peptide displacement FRET; active compounds read high; hit rate 0.6% among 100,000; z-score (test concentration not listed); AID 1259389, 2018; active = z-score of 3 or more in at least 2 runs
# * = called active by the depositor; nt = no result given.
SMILES,CDC25B CDK2 inh,TAR Tat displ
CCOC(=O)C1CCCN1c1ncc(Cl)cc1[N+](=O)[O-] (stereo not drawn),14*,-9.8
CC(C)OC(=O)Cn1c2ccc(Cl)cc2c2nc3ccccc3nc21,-1.4,2.6
CNC(=O)C(C)n1sc2ccccc2c1=O (stereo not drawn),-2.1,1.8
Clc1cccc(-c2ccc(-c3nn4c(-c5ccco5)nnc4s3)o2)c1,-0.52,17*
O=C(Cc1noc2ccccc12)N1CCN(c2ccc(Cl)cc2)CC1,-0.46,0.4
CS(=O)(=O)Nc1nc2ccc(NC(=O)Cc3cccs3)cc2s1,nt,16*
COc1ccc(NC2CCCCC2NS(=O)(=O)c2ccccc2)cc1 (stereo not drawn),-2.5,3.1
NNC(=O)c1csc(-c2ccccc2)n1,-1.1,nt
Cc1ccc(NC(=O)Nc2ccc3snnc3c2)cc1,-0.55,nt
CN1C(=O)C(O)(c2c[nH]c3ccccc23)c2cc(Br)ccc21 (stereo not drawn),0.5,nt
N#Cc1c(N)nc2c(c1N)C(C(C#N)C#N)c1cc(Br)ccc1O2 (stereo not drawn),7*,nt
O=C(Cc1ccccc1)Nc1nn2c(-c3ccccc3)nnc2s1,-1.3,1.4
CSc1cccc(NC(=O)CSc2nc3ncccc3o2)c1,nt,-0.22
N#CC1=C2SCN(c3ccccc3)CN2C(=O)CC1c1cccs1 (stereo not drawn),17*,-0.09
CCOc1ccccc1Nc1ncnc2onc(-c3cc(F)cc(F)c3)c12,nt,2.6
CCN(CC)c1ccc(Nc2nc(-c3sc(N)nc3C)cs2)cc1,0.23,5.7*
BrC=C=CCN(CC=C=CBr)Cc1ccccc1,4.3*,nt
CC(=O)Nc1nn2c(-c3ccco3)nnc2s1,-1.2,1.5
CC(C)C(=O)N1CCCC(C(=O)Nc2sc3c(c2C(N)=O)CCCC3)C1 (stereo not drawn),0.28,0.1
CC(C)C(=O)N(c1ccc2oc(=O)sc2c1)S(=O)(=O)c1cccs1,-2.8,0.34
O=C(Nc1cccnc1)c1ccc2cccc(O)c2n1,nt,6.4*
COc1cccc(C2C3=C(CC(C)(C)CC3=O)Nc3nc(SCC(C)C)[nH]c(=O)c32)c1OC (stereo not drawn),-1.2,-0.18
CCc1ccc(NS(=O)(=O)c2ccc(N3CCCCS3(=O)=O)cc2)cc1,nt,0.68
COc1ccc(Br)cc1C1C(C#N)=C(N)Oc2cc(O)ccc21 (stereo not drawn),-1.4,-2.8
COc1ccc(N(C)C(=O)c2cc(S(=O)(=O)N3CCCC3)cn2C)c(OC)c1,nt,1.5
SMILES,CDC25B CDK2 inh,TAR Tat displ
CN(C)c1ccc(-c2nc3cnccn3c2Nc2ccc(Cl)cc2)cc1,-2.3,0.92
O=C(NCc1ccc2c(c1)OCO2)Nc1ccc2snnc2c1,-2.3,nt
Cc1cccc2c3c(ccc12)C1=C(C(=O)C3=O)[C@@H](C)CO1,nt,17*
O=C(NC(c1ccccc1)c1nnc(-c2ccc(Cl)cc2)o1)c1ccc2c(c1)OCO2 (stereo not drawn),nt,1.2
N#CC1=C2N=C(N)c3ccccc3N2C2=C(C(=O)CCC2)C1c1c(F)cccc1Cl (stereo not drawn),9.3*,-6.6
CCOc1ccc2nc(NC(=O)Nc3cc(Cl)c(OC)cc3OC)sc2c1,-2.3,1.3
c1ccc(-c2noc(NC3CCCCC3)n2)cc1,nt,-0.33
Nc1ccc(C(=O)O)c(O)c1 (tested in a mixture with another compound),nt,16*
O=C1CC(c2ccc(O)c(O)c2)c2c(nc(SCc3ccccc3)[nH]c2=O)N1 (stereo not drawn),2.6,17*
CC1CCCC(NC(=O)C2(C)Cn3c(cc4occc43)C(=O)N2CC2CCCO2)C1C (stereo not drawn),nt,6.8*
Cc1nn(-c2ccccc2)c2c1-c1sc(C(=O)N3CCC(N4CCCCC4)CC3)cc1CC2,nt,0.21
C[C@@H]1C[C@H]2O[C@@H]2/C=C\C=C\C(=O)Cc2c(Cl)c(O)cc(O)c2C(=O)O1,nt,5*
O=C(CCCCCCCCC(=O)NNC(=O)c1ccco1)NNC(=O)c1ccco1,-2,nt
CCOC(=O)c1nc(Nc2ccccc2)c2c(C)noc2n1,nt,-0.17
COc1ccc(C2CC(=O)N3CN(c4ccc(F)cc4)CSC3=C2C#N)c(OC)c1 (stereo not drawn),4.4*,-2.1
O=C(Nc1nc2ccc(Cl)cc2s1)c1cc(-c2ccc3c(c2)OCCO3)on1,-2.4,0.2
CCc1cc2c(=S)[nH]cnc2s1,-0.86,nt
COc1ccc(-c2noc(CN3CCCCC3)n2)cc1OC,-0.8,2
CC[C@H](C)NC(=O)CCc1nc2sc3c(c2c(=O)[nH]1)CCCCC3,nt,1.1
CCCc1nc(SCc2cc(=O)n3nc(C)sc3n2)n[nH]1,nt,0.25
Cc1cccc(Nc2nc(-c3ccc(O)c(O)c3)cs2)n1,-0.54,16*
COc1ccc(Br)cc1C1CC(=O)N2CN(c3ccccc3OC)CSC2=C1C#N (stereo not drawn),6.2*,0.32
Cc1ccc(-c2onc3ccc(C(=O)N4CCCC4)cc23)cc1,nt,0.32
Cc1cc(C)cc(OCC(=O)N2N=C3CCC(C)CC3C2(O)C(F)(F)F)c1 (stereo not drawn),-1.6,nt
COc1ccc(-c2ccc3c(n2)sc2c(O)cc(=O)[nH]c23)cc1OC,-0.51,5.1
SMILES,CDC25B CDK2 inh,TAR Tat displ
COc1cc(OC)c(NC(=O)Nc2sc3nc4n(c(=O)c3c2C)CCC(C)CC4)cc1Cl (stereo not drawn),11*,0.31
Cc1cc2c3c(C)n(C4CCCCC4)c(C)c3c(C)nn2c1,0.79,nt
CN1CCc2cc(NC(=O)Nc3cccnc3)ccc21,23*,nt
Oc1ccc(CN2CCCCC2)c2cccnc12,14*,1.3
Cc1nn2c(=O)cc(CN(C)c3ccccc3)nc2s1,nt,0.36
CC(C)(C)C1CCc2c(sc3nc(CCC(=O)N4CCC(C(N)=O)CC4)[nH]c(=O)c23)C1 (stereo not drawn),nt,0.16
COc1cc(NC(=O)COc2ccc(-n3cnnn3)cc2)c(OC)cc1Cl,-8.2,4.6*
Cn1c(SCC(=O)N/N=C/c2ccc3c(c2)OCO3)nnc1-c1ccccc1,1.1,nt
COc1cccc2c1NC(c1cccc3ccccc13)C1CC=CC21 (stereo not drawn),-0.13,6.4*
Cn1c(=O)c2c(-c3ccccc3Br)n(-c3ccccc3)cc2n(C)c1=O,-0.69,0.54
COCCCNc1nc(N)c([N+](=O)[O-])c(N2CCCCC2)n1,nt,0.63
